Measured values reported in PubChem BioAssay AID1259343 (VanderVen Lab, College of Veterinary Medicine, Cornell …, 2017).
The whole screen tested about 6,200 compounds, of which about 2,900 (47%) were called active. No stated cut-off is given here; in the data, active means inhibition above about 50%; inactive means the rest. So high a share suggests a set chosen from earlier hits. The list shows a part of the results.

experiment: Mycobacterium tuberculosis growth inhibition, primary screen (AID 1259343); conditions: inhibition: at 10 µM, active compounds read high; outcome: 10 uM

Compound	inhibition
Brc1ccc(Cc2nnnn2CCn2cccn2)cc1	25.9% (inactive)
Oc1ccc(C=NNc2ncc(C(F)(F)F)cc2Cl)c(O)c1O	17.8% (inactive)
Cc1[nH]n2c(=O)cc(C(C)C)nc2c1-c1ccccc1	100% (active)
NC(=O)c1c(NC(=O)CC23CC4CC(CC(C4)C2)C3)sc2c1CCC2	70.6% (active)
O=C(CC1Cc2ccccc2C1)N1CCC2(CCc3ccccc32)C1 (centres undefined)	31.8% (inactive)
CCC(=O)Nc1c(-c2cc(C)cc(C)c2)nc2cc(C)ccn12	5.69% (inactive)
NC(=O)C(c1ccc(F)cc1)N1CCOC(c2ccc(F)cc2)C1 (centres undefined)	-5.29% (inactive)
CO[C@H]1C=CO[C@@]2(C)Oc3c(C)c(O)c4c(O)c(c5c(nc6cc(C)ccn65)c4c3C2=O)NC(=O)C(C)=CC=C[C@H](C)[C@H](O)[C@@H](C)[C@@H](O)[C@@H](C)[C@H](OC(C)=O)[C@@H]1C	98.5% (active)
COc1ccc(-c2ccc(C(=O)NS(C)(=O)=O)c(F)c2)c(F)c1	55.6% (active)
CCCOc1ccc(Cc2nn[nH]n2)cc1	34.6% (inactive)
N#Cc1ccc(CON=Cc2ccccc2)cc1	70.7% (active)
O=C(CN1CCN(C(=O)C2CCCO2)CC1)Nc1ccc(-c2ccccc2)cc1 (centres undefined)	4.56% (inactive)
CS(=O)(=O)c1nc(-c2ccc(F)cc2)cc(C(F)(F)F)n1	101% (active)
Oc1ccc(C=Cc2ccncc2)cc1	37.5% (inactive)
O=C(CCl)c1ccc(NC(=O)c2ccco2)cc1	44.1% (inactive)
Cc1ccc(-c2nnn(Cc3cc(C)on3)n2)cc1	57.2% (active)
COc1ccc(NC(=O)CSc2nc(CC(=O)NCCC3=CCCCC3)cs2)cc1	86.3% (active)
CCCCN=C1SCC(c2cc(C)n(Cc3ccco3)c2C)=NN1C	44% (inactive)
Cc1cccc(NC(=O)/C=C/C2=C(Cl)c3ccccc3S2(=O)=O)c1C	102% (active)
O=S(=O)(CCN1CCc2ccccc2C1)Oc1ccc(Br)cc1	98.6% (active)
CCOc1ccc(Oc2ccc(S(=O)(=O)NC(C)CC#N)cc2)cc1 (centres undefined)	39.1% (inactive)
C(=NNc1ccc2ccccc2n1)c1ccccn1	-19.7% (inactive)
Cc1cc(=O)[nH]c(-n2nc(C)cc2NC(=O)C23CC4CC(CC(C4)C2)C3)n1	99.3% (active)

Compound	inhibition
O=C(Nc1ccc(Cl)nc1)N1CCC(COCc2ccccc2)C1 (centres undefined)	95% (active)
CC(=O)Nc1ccc(C(=O)NC2CCC3CCCCC3C2)cc1 (centres undefined)	-37.5% (inactive)
O=[N+]([O-])c1ccc(Sc2nnnn2-c2ccccc2)c([N+](=O)[O-])c1	89.6% (active)
Cc1occc1C(=O)Nc1cc(Cl)ccc1C(=O)O	62.5% (active)
COc1ccccc1C=CC(=O)c1ccc(Cl)cc1	46.9% (inactive)
Cc1cc(=O)[nH]c(-n2nc(C)cc2NC(=O)c2cccc([N+](=O)[O-])c2)n1	100% (active)
Cc1ccc(OCc2nc(CC(=O)N(C)CC3CCCCC3)cs2)cc1	79.4% (active)
COc1ccc(CC(=O)Nc2cc(C)nn2-c2nc(C)cc(=O)[nH]2)cc1OC	99% (active)
Cc1ccc2c(c1)-c1c(s[s+]c1SCC(=O)c1ccccc1)C(C)(C)N2	18.9% (inactive)
Cc1cc(C)nc(Nc2nc(C(N)Cc3ccc(C(F)(F)F)cc3)cs2)n1 (centres undefined)	79.2% (active)
Cc1cc(-c2nc3c(C)cccc3o2)ccc1NC(=O)C(C)C	58.5% (active)
COc1cccc(NC(=O)c2c[nH]c3c(c(C)nn3-c3ccccc3)c2=O)c1	90.4% (active)
O=C(COCC(F)(F)F)Nc1ccc2c(c1)C(=O)CCC2	81.5% (active)
CC(C)(C)N=C1NN=C(c2ccc3ccccc3c2)CS1	9.77% (inactive)
OCC1(Cc2ccccc2F)CCCN(Cc2nc(-c3ccccc3)cs2)C1 (centres undefined)	13.4% (inactive)
CN(C)c1c(Cl)cccc1NC(=O)NCc1ccoc1	40.8% (inactive)
CCCNC(=O)c1ccc(Oc2ccc(F)cc2)cc1	90.3% (active)
COc1ccc2c(c1)CCCN2Cc1ccc(C(N)=O)cc1	20.6% (inactive)
O=c1ccc(-c2cccc(Br)c2)nn1Cc1ccccc1	22.6% (inactive)
Cc1ccc(OCC2CN(C(=O)COc3ccc(F)cc3)CCO2)cc1 (centres undefined)	82.5% (active)
CC[n+]1c(C)csc1Nc1ccc(N=Nc2ccccc2)cc1	-14.7% (inactive)
CCCCCC(=O)NN=Cc1ccc([N+](=O)[O-])cc1	100% (active)
CN(C)S(=O)(=O)c1ccc(CNc2cc(F)ccc2Cl)o1	-3.01% (inactive)

Compound	inhibition
CC(=NNC(=O)COc1ccc(F)cc1)c1ccc2c(c1)Nc1ccccc1S2	16% (inactive)
CN[C@H](CC(C)C)C(=O)N[C@H]1C(=O)N[C@@H](CC(N)=O)C(=O)N[C@H]2C(=O)N[C@H]3C(=O)N[C@H](C(=O)N[C@H](C(=O)O)c4cc(O)cc(O)c4-c4cc3ccc4O)[C@H](O)c3ccc(c(Cl)c3)Oc3cc2cc(c3O[C@@H]2O[C@H](CO)[C@@H](O)[C@H](O)[C@H]2O[C@H]2C[C@](C)(N)[C@H](O)[C@H](C)O2)Oc2ccc(cc2Cl)[C@H]1O	49.3% (inactive)
O=C(NC12CC3CC(CC(C3)C1)C2)c1cncc(Br)c1	50.2% (active)
O=C(NCC(O)COc1ccc(C(F)(F)F)cc1)c1ccccc1Cl (centres undefined)	22.8% (inactive)
O=C(Cc1cc(-c2cc3ccccc3o2)on1)NCc1ccncc1	75.1% (active)
CN(C)P(=NC(=S)Nc1ccc(SC(F)F)cc1)(c1ccncc1)N(C)C	inactive
CCOC(=O)c1ccc(NC(=O)CSc2nc(=O)n3ccccc3n2)cc1	90.4% (active)
Cc1ccc(NC2OC(CO)C(O)C(O)C2O)cc1Br (centres undefined)	84.8% (active)
COC(=O)c1cc(-c2cc3ccccc3o2)on1	99.1% (active)
CC1CCN(CC(=O)Nc2ccc([N+](=O)[O-])cc2)CC1	8.26% (inactive)
O=C(Cc1ccc(Cl)cc1)NCCSc1ncc(-c2ccccc2)[nH]1	60.9% (active)
Cc1cc(C)nc(SCc2cc(=O)n3[nH]c(C)c(-c4ccccc4)c3n2)n1	100% (active)
N#CCc1cccc(C(=O)Nc2cc(F)cc(N3CCCC3)c2)c1	84.4% (active)
Nc1ccc2oc(-c3cc(F)c(F)cc3Cl)nc2c1	-28% (inactive)
O=C(C1=C2SC=C(c3ccc(Br)cc3)N2CC1)c1ccc2c(c1)OCO2	-40.9% (inactive)
O=S(=O)(NCC1CCC(c2ccccc2)CC1)C1CCOCC1 (centres undefined)	-0.68% (inactive)
Cc1ccc(CN2CCC(C(=O)Nc3ccc(Oc4cccnc4)cc3)CC2)o1	61.8% (active)
O=C(NNc1ccc(Cl)c(Cl)c1)c1ccc(NC(=O)C2CC2)cc1	96.5% (active)
Fc1ccc(N=c2scc(-c3ccc(OC(F)F)cc3)n2C2CC2)cc1	53.9% (active)
CCOc1ccccc1C(=O)Nc1cc(C)nn1-c1nc(C)cc(=O)[nH]1	101% (active)
Fc1ccc(-c2[nH]ncc2CN2CCC(c3ccccc3F)C2)c(F)c1 (centres undefined)	84.8% (active)
CCOC(=O)c1nn(-c2ccccc2)c(=O)c2c(NC(=O)CCCCl)scc12	61.2% (active)
CCc1cc(=O)[nH]c(-n2nc(C)cc2NC(=O)c2ccccc2)n1	102% (active)
